One test deals with Albumin (Bos taurus) (UniProt P02769). As to the kind of experiment: compounds binding labelled BSA control protein – biochemical, small-molecule microarray, Alexa647 label, 635/667 nm fluorescence, artefact control for SMM control protein annotation, profiling panel (AID 1118).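 Note: score merges 667 nm emission intensity and signal-to-noise per printed compound spot.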 Conditions: BSA-A647 binding, fluorescence 635 nm, higher = more signal.
The nature of test [1]: probe aXIP binding to arrayed compounds – biochemical, NeuroSMM set, 635/667 nm fluorescence, primary screen (AID 1119).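 Note: probe is the protein aXip251-270 applied at 1 µg/mL to compound-printed slides; binding of probe to printed compounds measured as 667 nm fluorescence plus signal to noise.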 Conditions: small-molecule microarray, higher = more signal, called active from +8 up or from −8 down.
Test [2] in a line: probe aNOTCH3 binding on compound microarray – biochemical, small-molecule microarray, 635/667 nm fluorescence, primary screen (AID 1120).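 Note: probe is a biotin-tagged antibody raised against NOTCH3 rather than NOTCH3 protein; score merges spot fluorescence near 667 nm with spot signal to noise.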 Conditions: higher = more signal.
The nature of test [3]: probe aNOTCH2 binding on compound microarray – biochemical, small-molecule microarray, 635/667 nm fluorescence, primary screen (AID 1121).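 Note: score merges feature fluorescence read at 667 nm with its signal to noise.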 The conditions noted are these: higher = more signal.
Test [4] deals with Carbonic anhydrase 2 (Homo sapiens) (UniProt P00918). Kind of test: compounds binding carbonic anhydrase 2 – biochemical, small-molecule microarray, Alexa647-labelled CAII, profiling panel (AID 1122). Conditions: CAII-A647 binding fluorescence, higher = more signal.
The nature of test [5]: COS7 lysate on small-molecule microarray, probe aHis, 635 nm (AID 1123).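 Note: z-score combines 667nm fluorescence intensity with signal-to-noise per printed compound spot.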 Conditions: COS7 cell lysate, fluorescence, higher = more signal.
The nature of test [6]: probe aLAP1 signal on lysate-treated microarray – cell lysate, small-molecule microarray, COS7 lysate, primary screen (AID 1124).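 Note: lysate comes from COS7 cells expressing LAP1 and is applied at 0.3 µg/mL; score merges spot fluorescence near 667 nm with signal-to-noise over triplicate slides.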 Conditions: probe aLAP1, fluorescence, higher = more signal.
The test system of a further test is Sam68 (KHDRBS1). Kind of test: compounds binding KHDRBS1 protein – biochemical, small-molecule microarray, 635 nm fluorescence, primary screen (AID 1125).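 Note: score merges 667 nm channel intensity with signal to noise over triplicate slides.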 Conditions: higher = more signal.
The subject of test [7] is Chordin-like protein 2 (CHRDL2). Kind of test: compounds binding chordin-like 2 – biochemical, small-molecule microarray, 635 nm fluorescence, primary screen (AID 1126).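 Note: printed compound slides probed with Chrdl2 protein at 4 µg/mL for 1 h at 4 C; score merges 667 nm emission intensity with signal to noise over three replicate slides.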 The conditions noted are these: fluorescence 635 nm, higher = more signal.
Test [8] concerns the target Concanavalin-A (Canavalia ensiformis) (UniProt P02866). As to the kind of experiment: compounds binding concanavalin A lectin – biochemical, small-molecule microarray, Alexa647 label, 635 nm, artefact control for SMM control protein annotation, primary screen (AID 1127).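 Note: z combines 667 nm emission intensity with signal-to-noise across three replicate slides.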 Conditions: ConA-A647 binding fluorescence, higher = more signal.
Test [9] in a line: compounds binding Alexa647 anti-His antibody – biochemical, small-molecule microarray, 635 nm fluorescence, artefact control for SMM control protein annotation, primary screen (AID 1128).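 Note: score merges feature fluorescence with signal-to-noise for each printed compound spot.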 Conditions: higher = more signal.
In test [10] the test system is Human papillomavirus type 1a E7 protein (residues 1-88). Kind of test: HPV1a E7 small-molecule binders, primary screen, biochemical, small-molecule microarray, residues 1-88, 635 nm (AID 1129). Conditions: small-molecule microarray binding, fluorescence 635 nm; higher = more signal.
The target of test [11] is Focal adhesion kinase 1 (Homo sapiens) (UniProt Q05397). Kind of test: PTK2 protein binding on printed compound slides – biochemical, small-molecule microarray, 635/667 nm fluorescence, BSA, DTT, primary screen (AID 1130).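 Note: composite of spot emission at 667 nm and signal to noise over triplicate slides.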 The conditions noted are these: 635 nm fluorescence, higher = more signal.
The test system of test [12] is Fibrinogen (Alexa647-labelled). As to the kind of experiment: Alexa647-fibrinogen binding to printed small molecules – biochemical, small-molecule microarray, 635/667 nm fluorescence, artefact control for SMM control-protein annotation, profiling panel (AID 1131).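 Note: z-score merges 667 nm fluorescence with per-spot signal-to-noise over triplicate slides.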 Conditions: fibrinogen-A647 binding fluorescence, higher = more signal.
The target in test [13] is Follistatin (Homo sapiens) (UniProt P19883). As to the kind of experiment: FST protein binding to printed compounds – biochemical, small-molecule microarray, 635/667 nm fluorescence, primary screen (AID 1132). Conditions: 635 nm fluorescence, higher = more signal.
Test [14] concerns the target Fibroblast growth factor 2 (Homo sapiens) (UniProt P09038). As to the kind of experiment: basic fibroblast growth factor binding to printed compounds – biochemical, small-molecule microarray, 635/667 nm fluorescence, primary screen (AID 1133). The conditions noted are these: FGF2, fluorescence 635/667, higher = more signal.
Test [15] can be described thus: JC-1 mitochondrial potential readout, lung cancer cells – cell-based, A549, JC-1 fluorescence, basal, 24 h, 100 nL, profiling panel (AID 1138).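 Note: A549 lung adenocarcinoma cells under basal conditions with no added stimulus; test concentration not given here.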 The conditions noted are these: higher = more signal.
For another test, the system named is Lefty1. Kind of test: Lefty1 protein binding to printed compounds – biochemical, small-molecule microarray, 635/667 nm fluorescence, primary screen (AID 1139). Conditions: fluorescence 635/667, higher = more signal.
Test [16] has as its system wheat germ agglutinin (Triticum aestivum), Alexa647-labelled. As to the kind of experiment: Alexa647-WGA lectin binding to printed small molecules – biochemical, small-molecule microarray, 635/667 nm fluorescence, artefact control for SMM control-protein annotation, profiling panel (AID 1140).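 Note: score merges 667 nm feature emission with signal to noise over triplicate slides.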 The conditions noted are these: WGA-A647 binding, 635 nm fluorescence, higher = more signal.

The target in test [17] is Luciferin 4-monooxygenase (Photinus pyralis) (UniProt P08659). As to the kind of experiment: inhibition of purified Photinus pyralis luciferase – biochemical, luminescence, purified enzyme, 2006 set, primary screen (AID 1141).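 Note: cell-free assay with purified firefly luciferase at 100 ng per well in PBS; test concentration not given here.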 Conditions: purified firefly luciferase, SteadyGlo luminescence, 30 min; higher = more signal, called active from +8 up or from −8 down.

The results in this text go back to PubChem BioAssay.

Active and inactive are the calls of the source.

Concanavalin-A (Canavalia ensiformis), sequence (P02866 whole entry, looked up): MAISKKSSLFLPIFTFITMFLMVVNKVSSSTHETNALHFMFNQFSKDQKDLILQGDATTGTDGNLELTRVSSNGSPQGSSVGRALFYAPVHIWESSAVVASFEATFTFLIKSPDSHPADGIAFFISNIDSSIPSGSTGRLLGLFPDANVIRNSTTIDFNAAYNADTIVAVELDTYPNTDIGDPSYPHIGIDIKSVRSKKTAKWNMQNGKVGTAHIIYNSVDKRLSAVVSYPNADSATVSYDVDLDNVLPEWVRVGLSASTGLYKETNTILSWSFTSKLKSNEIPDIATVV
Luciferin 4-monooxygenase (Photinus pyralis), sequence (P08659 whole entry, looked up): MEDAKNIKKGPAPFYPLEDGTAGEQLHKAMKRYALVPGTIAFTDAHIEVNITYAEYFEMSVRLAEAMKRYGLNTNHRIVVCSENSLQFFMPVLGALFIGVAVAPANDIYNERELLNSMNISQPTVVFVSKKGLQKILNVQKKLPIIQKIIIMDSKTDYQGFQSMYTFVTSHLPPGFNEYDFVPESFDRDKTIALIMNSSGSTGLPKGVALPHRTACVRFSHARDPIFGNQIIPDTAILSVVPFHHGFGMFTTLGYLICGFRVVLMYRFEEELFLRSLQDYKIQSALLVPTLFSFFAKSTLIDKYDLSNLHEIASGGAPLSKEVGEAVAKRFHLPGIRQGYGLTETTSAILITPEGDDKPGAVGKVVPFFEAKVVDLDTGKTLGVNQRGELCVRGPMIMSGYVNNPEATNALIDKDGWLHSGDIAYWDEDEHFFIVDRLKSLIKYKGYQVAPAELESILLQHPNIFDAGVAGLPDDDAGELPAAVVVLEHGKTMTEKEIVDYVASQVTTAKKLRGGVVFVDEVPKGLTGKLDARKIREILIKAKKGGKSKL
Albumin (Bos taurus), sequence (P02769 whole entry, looked up): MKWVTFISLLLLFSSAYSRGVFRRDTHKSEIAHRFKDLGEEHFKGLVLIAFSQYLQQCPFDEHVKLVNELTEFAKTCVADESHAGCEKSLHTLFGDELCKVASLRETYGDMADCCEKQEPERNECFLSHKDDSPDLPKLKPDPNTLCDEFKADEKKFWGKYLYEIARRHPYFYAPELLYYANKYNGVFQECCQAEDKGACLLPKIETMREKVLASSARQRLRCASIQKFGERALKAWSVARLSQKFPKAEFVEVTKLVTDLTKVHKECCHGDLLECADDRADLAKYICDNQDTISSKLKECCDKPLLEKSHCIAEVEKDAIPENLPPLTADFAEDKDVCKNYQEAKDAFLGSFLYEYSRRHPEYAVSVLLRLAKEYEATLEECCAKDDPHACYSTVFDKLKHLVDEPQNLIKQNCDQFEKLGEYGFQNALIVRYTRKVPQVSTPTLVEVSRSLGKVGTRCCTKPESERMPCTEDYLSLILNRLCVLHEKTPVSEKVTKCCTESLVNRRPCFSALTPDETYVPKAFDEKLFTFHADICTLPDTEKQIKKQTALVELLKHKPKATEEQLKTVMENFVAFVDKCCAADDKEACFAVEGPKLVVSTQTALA
Fibroblast growth factor 2 (Homo sapiens), sequence (P09038 whole entry, looked up): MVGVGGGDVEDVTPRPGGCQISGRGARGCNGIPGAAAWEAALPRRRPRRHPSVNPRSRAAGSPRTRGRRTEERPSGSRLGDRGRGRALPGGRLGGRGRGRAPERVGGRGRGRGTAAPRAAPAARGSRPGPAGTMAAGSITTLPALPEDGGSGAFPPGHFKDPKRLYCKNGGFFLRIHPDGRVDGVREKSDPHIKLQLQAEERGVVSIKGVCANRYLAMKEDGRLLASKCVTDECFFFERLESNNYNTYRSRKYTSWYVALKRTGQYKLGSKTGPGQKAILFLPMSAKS
Follistatin (Homo sapiens), sequence (P19883 whole entry, looked up): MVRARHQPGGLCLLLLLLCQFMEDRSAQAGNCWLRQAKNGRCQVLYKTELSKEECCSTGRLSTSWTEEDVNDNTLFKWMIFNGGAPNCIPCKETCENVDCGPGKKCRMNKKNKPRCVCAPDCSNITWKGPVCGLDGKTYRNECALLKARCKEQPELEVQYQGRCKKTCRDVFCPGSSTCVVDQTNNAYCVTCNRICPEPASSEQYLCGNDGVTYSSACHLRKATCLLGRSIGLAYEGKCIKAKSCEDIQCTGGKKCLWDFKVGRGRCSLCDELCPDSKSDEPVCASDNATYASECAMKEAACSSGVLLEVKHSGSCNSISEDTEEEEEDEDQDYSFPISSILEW
Focal adhesion kinase 1 (Homo sapiens), sequence (Q05397 whole entry, looked up): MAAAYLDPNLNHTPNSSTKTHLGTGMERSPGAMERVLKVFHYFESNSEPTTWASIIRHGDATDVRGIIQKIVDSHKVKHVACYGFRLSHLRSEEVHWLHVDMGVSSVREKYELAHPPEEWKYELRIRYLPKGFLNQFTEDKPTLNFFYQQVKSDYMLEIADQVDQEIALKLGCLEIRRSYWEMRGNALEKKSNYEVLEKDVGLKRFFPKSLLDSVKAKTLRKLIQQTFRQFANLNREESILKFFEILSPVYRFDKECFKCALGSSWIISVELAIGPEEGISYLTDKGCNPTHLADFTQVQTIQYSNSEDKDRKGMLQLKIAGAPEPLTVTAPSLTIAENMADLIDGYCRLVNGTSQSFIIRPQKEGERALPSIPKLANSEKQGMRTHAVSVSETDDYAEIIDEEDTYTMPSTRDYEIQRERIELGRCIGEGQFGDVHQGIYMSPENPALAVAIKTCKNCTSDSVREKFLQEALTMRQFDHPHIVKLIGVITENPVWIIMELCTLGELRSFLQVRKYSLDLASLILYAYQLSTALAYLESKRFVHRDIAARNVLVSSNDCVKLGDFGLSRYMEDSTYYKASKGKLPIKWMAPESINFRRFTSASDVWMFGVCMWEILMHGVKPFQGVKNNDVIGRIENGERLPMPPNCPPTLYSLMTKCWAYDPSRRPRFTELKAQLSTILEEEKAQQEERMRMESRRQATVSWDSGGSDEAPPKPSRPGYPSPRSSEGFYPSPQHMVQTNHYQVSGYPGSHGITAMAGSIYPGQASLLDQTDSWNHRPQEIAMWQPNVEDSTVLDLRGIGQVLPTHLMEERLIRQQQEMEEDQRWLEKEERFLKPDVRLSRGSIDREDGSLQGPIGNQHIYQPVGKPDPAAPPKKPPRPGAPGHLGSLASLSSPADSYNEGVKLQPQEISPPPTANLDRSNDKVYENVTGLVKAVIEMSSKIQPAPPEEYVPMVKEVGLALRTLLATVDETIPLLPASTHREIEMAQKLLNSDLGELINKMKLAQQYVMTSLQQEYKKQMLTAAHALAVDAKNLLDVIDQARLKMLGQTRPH

`CC1=C[C@@]2(CO)C(=O)[C@]3(CO3)[C@@H]1[C@H]1[C@]2(C)C=C(CO)C(=O)[C@]12CO2`: the composite z-score was -0.123 with Albumin (Bos taurus); 0.112 in [2]; -0.0795 in test [3]; 0.497 in test [4]; -0.255 in test [5]; -0.274 in test [6]. Besides, the composite z-score in the test with Sam68 (KHDRBS1) was 0.369; in [7] it was 0.397; in test [8] it was 0.301; in [9] it was 0.0455; in [10], -0.0634; in [11] it was 0.206. In addition, the composite z-score in [12] is -0.403; in test [13], 0.443; in test [14], 0.165; in the test with Lefty1 it was 0.381; in test [16] it was 0.207. In [1], the composite Z-score was 0.817 (inactive). Besides, the z-score is 0.173 in [15] and 0.538 (inactive) in test [17].

With `COC(=O)[C@@]1(Cc2ccc(F)cc2)[C@H]2c3cc(C(=O)N(C)C)n(Cc4cc(F)cc5c4OCOC5)c3C[C@H]2CN1C(=O)c1ccccc1`, the composite z-score was 1.07 with Albumin (Bos taurus); 0.24 in test [2]; 0.105 in [3]; 0.376 in [4]; 2.97 in [5]; 0.271 in test [6]. Also, the composite z-score was 1.33 in the test with Sam68 (KHDRBS1); -0.535 in test [7]; 1.04 in [8]; 1.06 in test [9]; 1.19 in test [10]; 1.5 in test [11]. Moreover, the composite z-score was 1 in [12]; 1.04 in test [13]; -0.0284 in test [14]; 0.444 in the test on Lefty1; 1.06 in test [16]. Further, in test [1], the composite Z-score was -0.199 (inactive). The z-score is -0.915 in test [15] and -0.724 (inactive) in test [17].

For `O=C1O[C@H](c2ccccc2)[C@H](c2ccccc2)N2[C@H]1[C@@H](C(=O)O)[C@]1(C(=O)Nc3ccc(C#CC4=CCCCC4)cc31)[C@H]2c1ccc(O)cc1`, the composite z-score with Albumin (Bos taurus) is 0.562; in [2], 0.0445; in [3] it was -0.105; in test [4], 0.627; in test [5] it was 1.51; in test [6], 0.384. Further, the composite z-score came to 0.712 with Sam68 (KHDRBS1); 0.285 in test [7]; 0.997 in test [8]; 0.687 in test [9]; 0.394 in [10]; 0.0304 in test [11]. For the same compound, the composite z-score in [12] came to 0.987; in test [13], 1.35; in test [14], 0.392; in the test with Lefty1, 0.841; in test [16], 0.362. Moreover, the composite Z-score in test [1] was 0.235 (inactive). For the same compound, the z-score in test [15] was -2.35; in [17], -2.89 (inactive).

Consider `COC(=O)[C@H](Cc1ccccc1)N1CC(/C=C/C2CC2)=C[C@H]1[C@H](O)Cc1ccccc1`, for which the composite z-score in the test with Albumin (Bos taurus) is 0.59; in test [2] it was -0.095; in [3], -0.14; in [4], 0.456; in [5], 0.726; in test [6], 0.148. In addition, the composite z-score in the test with Sam68 (KHDRBS1) was 1.2; in test [7] it was 0.732; in [8], 0.981; in test [9] it was -0.0173; in [10], 0.921; in [11], 0.437. In addition, the composite z-score in test [12] was 0.667; in [13], 0.582; in test [14], 0.526; in the test on Lefty1 it was 0.545; in [16], 0.958. Besides, the composite Z-score in test [1] was -0.0662 (inactive). In addition, the z-score in test [15] was -0.267; in [17], -0.807 (inactive).

Take `CCOc1cc(C(O)C2C=CC3C(=O)N(c4ccccc4)C(=O)C3N2Nc2ccc(C#N)cc2)ccc1O` (stereo not given): the composite z-score with Albumin (Bos taurus) was 0.876; in test [2] it was 0.0638; in test [3], -0.171; in test [4] it was 0.877; in [5], 0.825; in test [6], 0.876. For the same compound, the composite z-score was -0.0645 in the test on Sam68 (KHDRBS1); -0.879 in test [7]; 1.03 in [8]; 1.29 in [9]; 0.161 in [10]; 0.471 in test [11]. The composite z-score was 0.961 in [12]; 0.765 in test [13]; -0.667 in test [14]; 0.113 with Lefty1; 0.961 in test [16]. In addition, the composite Z-score in [1] was 0.793 (inactive). The z-score in test [15] was -0.00105; in [17], -0.519 (inactive).

For the compound `CN(C)CCCNC(=O)[C@@]1(C)c2ccccc2C(=O)N(Cc2ccccc2)[C@H]1c1ccc(CO)cc1`, the composite z-score was -1.05 in the test with Albumin (Bos taurus); -0.264 in test [2]; -0.236 in [3]; 0.704 in [4]; -0.358 in [5]; -0.39 in test [6]. Besides, the composite z-score was -0.0419 with Sam68 (KHDRBS1); -0.19 in [7]; -0.371 in test [8]; 0.761 in [9]; -1.49 in test [10]; -0.3 in test [11]. Besides, the composite z-score in [12] is -0.995; in [13] it was 0.392; in test [14], -0.0132; in the test on Lefty1, -0.067; in test [16], -0.749. For the same compound, the composite Z-score in [1] is -0.194 (inactive). For the same compound, the z-score in [15] is -0.322; in test [17], -0.0692 (inactive).

Turning to `C=CC[C@]1(C(=O)O)COC(c2ccc(OCCCO)cc2)=N1`, the composite z-score is 0.157 with Albumin (Bos taurus); -0.0967 in test [2]; -0.222 in test [3]; 0.969 in test [4]; 1.14 in test [5]; 0.308 in [6]. Further, the composite z-score in the test with Sam68 (KHDRBS1) was 0.343; in test [7], 0.422; in test [8], -0.427; in [9], 1.53; in test [10], 0.205; in [11], -0.0931. Besides, the composite z-score in test [12] was 0.219; in test [13], 0.372; in [14], -0.105; with Lefty1 it was 0.378; in test [16], 0.342. The composite Z-score in [1] is 0.0512 (inactive). Moreover, the z-score in test [15] was 0.0454; in test [17] it was -0.497 (inactive).

In the case of `O=C1O[C@@H](c2ccccc2)[C@@H](c2ccccc2)N2[C@@H](c3ccc(OCCO)cc3)[C@]3(C(=O)Nc4ccccc43)[C@@H](C(=O)O)[C@H]12`, the composite z-score with Albumin (Bos taurus) was -0.0883; in [2], 1.09; in test [3], 0.464; in test [4], 0.745; in test [5], 1.03; in test [6], 0.741. Besides, the composite z-score with Sam68 (KHDRBS1) was 0.428; in test [7] it was -0.12; in test [8], 0.539; in test [9] it was 2.37; in test [10], 0.177; in [11], -0.0546. In addition, the composite z-score is 0.679 in test [12]; 0.197 in test [13]; -0.406 in test [14]; 0.044 in the test on Lefty1; 0.125 in test [16]. For the same compound, in test [1], the composite Z-score is -0.24 (inactive). Besides, the values for the z-score in test [15] and in test [17] were -0.75 and -1.43 (inactive), respectively.

For the compound `C=C(COC)/C(=C/C[C@H](OC(C)=O)c1ccc(OCCO)cc1)c1cc(C(=O)OC)ccc1OC`, the composite z-score with Albumin (Bos taurus) was -0.115; in test [2], 0.0642; in test [3] it was -0.107; in [4] it was 0.622; in [5], 0.685; in test [6] it was -0.0565. The composite z-score with Sam68 (KHDRBS1) came to 1.07; in test [7], 0.501; in [8], 0.519; in test [9], 0.544; in test [10], 1.07; in [11], 0.514. Further, the composite z-score in [12] was 0.436; in test [13], 1.35; in [14], 1.67; in the test on Lefty1 it was 1.66; in test [16], 0.395. For the same compound, in test [1], the composite Z-score is 0.835 (inactive). In addition, the z-score is 2.8 in test [15] and -1.71 (inactive) in test [17].
